# High-throughput results from PubChem.
# Most compounds without a hit are left out; they make up all but 5.9% or so of the library.
# ALR inh – inhibitors of human sulfhydryl oxidase ALR. P55789. purified ALR, DTT oxidation, H2O2 HRP-luminol luminescence. inhibition, % (test concentration not listed). 290,000 tested, 3.8% active. AID 485317;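 active = mean replicate inhibition above about 79%, with every replicate also reaching it, limit read from the data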
# rCAG RNA binder – molecules binding r(CAG) RNA repeats; r(CAG) RNA repeat, TO-PRO-1 dye displacement fluorescence; inhibition, % at 3 µM; 370,000 tested, 1.3% active;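 active = inhibition above the plate cutoff, the mean of all test compounds on that plate plus 3 SD, cut at about 35% in these data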;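 also: 0% = DMSO alone and 100% = 100 µM mitoxantrone as full dye displacement; higher means more dye released from RNA so lower well fluorescence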
# LANA-H2B inh – blocks KSHV LANA binding to histone H2A/H2B; Q9QR71; cell-free LANA-H2A/H2B peptide, fluorescence polarization; inhibition, % (test concentration not listed); 320,000 tested, 0.6% active; AID 2629; in the data active = inhibition mostly above about 10%, no sharp cut-off; inactive = mostly below about 6.7%
# ABHD5 PLIN5 PPI – inhibitors of human ABHD5-perilipin-5 interaction; Q00G26+Q8WTS1; Split G. princeps luciferase complementation, luminescence, 4 h; inhibition, % at 4 µM; 360,000 tested, 0.78% active;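 active = inhibition above the mean inhibition across every tested compound plus 3 SD, cut at about 22% in these data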;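 also: 0% = DMSO only wells and the 100% control is not disclosed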
# Rtt109 HAT inh – blocks Candida albicans Rtt109/Vps75 acetyltransferase activity. Q5AAJ8. purified Rtt109/Vps75, ThioGlo CoA-SH fluorescence, 4 h. inhibition, % at 34.9 µM. 330,000 tested, 0.16% active;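 active = inhibition of at least 50% in every replicate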
# PRMT1 inh – blocks human protein arginine methyltransferase 1. Q99873. recombinant PRMT1, activity-based probe fluorescence polarization. inhibition, % at 2.79 µM. 370,000 tested, 1.3% active. AID 652257;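 active = inhibition above about 21% made by adding two undisclosed values, limit read from the data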
# ABHD5-PLIN5 conf – ABHD5-PLIN5 interaction inhibition, confirmed. biochemical ABHD5-PLIN5 interaction, luminescence. shares compounds with ABHD5 PLIN5 PPI. 2,200 tested, 67% active. inhibition, % at 4 µM; in the data active = inhibition above about 23%;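 also: 0% = DMSO vehicle wells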
# HNF4 split-luc – active in HNF4 split-luciferase counter-screen for ABHD5-PLIN5 inhibitors; shares compounds with ABHD5 PLIN5 PPI; HNF4 dimerization, luminescence, biochemical; inhibition, % at 4 µM; 2,200 tested, 77% active; AID 651674;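 active = mean inhibition across replicate wells exceeding the computed hit threshold, cut at about 13% in these data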;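 also: light from luciferase halves that rejoin when HNF4 fusion proteins dimerize; 0% = DMSO only wells and the 100% control is not given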
# * marks the source's active call; other numbers are inactive results; i = inactive; nt = no result given; ! = not active in a repeat.
SMILES,ALR inh,rCAG RNA binder,LANA-H2B inh,ABHD5 PLIN5 PPI,Rtt109 HAT inh,PRMT1 inh,ABHD5-PLIN5 conf,HNF4 split-luc
Cc1nc(C(C)NC(=O)c2cc(COc3ccc(C)c(C)c3)on2)c(C)s1 (stereo not drawn),3,-5,-1,29*,-3,2,2,10
CS(=O)(=O)Nc1cccc(NC(=O)C2Cc3c(-c4ccccc4)ccnc3O2)c1 (stereo not drawn),nt,4,nt,3,nt,-2,nt,nt
O=C(Oc1ccc(Br)cc1C(=O)/C=C/c1ccccc1F)c1ccco1,0,6,-6,73*,-4,-3,99*,93*
CN1CCC(=C2c3ccccc3CC(=O)c3sccc32)CC1,-16,0,1,27*!,0,6,30*,4
C=CCSc1nnc2c(n1)OC(c1cccnc1)Nc1ccccc1-2 (stereo not drawn),-2,4,-4,-1,12,11,nt,nt
COc1cccc(NC(=O)c2ccc(C(=O)c3ccccc3)o2)c1,nt,-5,5,-2,10,-1,nt,nt
CC12C=CC(C)(C3C(=O)NC(=O)C31)C1C3C(=O)NC(=O)C3C12 (stereo not drawn),nt,3,nt,nt,nt,0,nt,nt
Nc1nnc(N2CCCCCC2)s1,66,2,0,4,0,0,nt,nt
COc1cc2cc(/C=C/C(=O)c3ccco3)c(Cl)nc2cc1OC,nt,9,3,38*,-2,-1,90*,82*
CC(C)(C)c1cc[n+](-c2[nH]c(=O)sc2/C=N/NC(=O)c2ccccc2[O-])cc1,nt,-2,9,-8,11,18,nt,nt
O=c1c2c3c(sc2n(CCN2CCCCC2)c(=O)n1Cc1ccco1)CCCCC3,-4,5,-2,7,5,-3,nt,nt
Cc1ccc(-c2csc3ncnc(OCC(=O)NC(=O)NCc4ccco4)c23)cc1,2,11,-1,31*,7,6,15,13*
CCNC(=O)C1CCCN(C(=O)c2cc(C)oc2C)CC1 (stereo not drawn),nt,1,nt,-5,nt,-10,nt,nt
CC(C)C(=O)NC(c1ccc(Cl)cc1Cl)c1ccc2cccnc2c1O (stereo not drawn),-2,5,1,29*,-2,1,15,5
CCOc1ccccc1C1N=C(c2ccc(OC)cc2)CC(c2ccccc2O)N1 (stereo not drawn),96*,7,1,25*,18,7,57*,48*
CC(C)(C)NC(=O)C(C1CC1)n1c(=O)c(-c2ccco2)nc2ccccc21 (stereo not drawn),nt,23,nt,51*,nt,10,73*,23*
CC(=O)c1ccc(S(=O)(=O)NCCC(=O)NC(C)c2ccncc2)cc1 (stereo not drawn),nt,2,nt,7,9,3,nt,nt
Cc1nc(CNC(=O)CC2C(=O)NCCN2Cc2ccoc2)nc2c1CCCC2 (stereo not drawn),nt,0,-1,34*,0,5,45*,34*
Cc1oc(-c2ccc(F)cc2)cc1-c1nn2c(-c3ccoc3C)nnc2s1,97*,36*,2,30*,-1,20,nt,nt
COc1cccc(-c2sc3ccccc3c2-c2ccc(OCCN(C)C)cc2)c1,-11,-1,3,30*,14,1,20,0
CCOC(=O)N1CCc2c(sc(NC(=O)CCS(=O)(=O)c3ccccc3)c2C(N)=O)C1,-13,1,-9,30*,20,1,24*,37*
Cc1nc(SCC(=O)Nc2ccc(N3CCOCC3)cc2)nc(C)c1C,nt,0,11,7,-4,5,nt,nt
COc1ccc2c(c1)/C(=C/c1cc(OC)c(OC)c(OC)c1)C(=O)N2,nt,0,nt,36*,9,2,49*,44*
O=C(CCl)N1N=C(c2ccco2)CC1c1cccs1 (stereo not drawn),8,nt,i,24*,24,nt,30*,20*
Cc1ccc2cccnc2c1NC(=S)NC(=O)c1ccccc1,-11,3,2,35*,4,0,14,32*
SMILES,ALR inh,rCAG RNA binder,LANA-H2B inh,ABHD5 PLIN5 PPI,Rtt109 HAT inh,PRMT1 inh,ABHD5-PLIN5 conf,HNF4 split-luc
COCCn1c(=N)c(C(=O)NCc2ccco2)cc2c(=O)n3ccccc3nc21,20,6,3,25*,15,4,7,33*
Cc1ccc(-n2c(SCC(=O)c3ccc(Br)cc3)nnc2-c2ccncc2)cc1,nt,3,nt,nt,nt,-2,nt,nt
O=C(NCCc1ccccc1)C1CCCN(c2ncnc3c2nc2n3CCCCC2)C1 (stereo not drawn),-2,-3,-2,-6,3,-3,nt,nt
C[C@@H]1COc2cc(Br)ccc2S(=O)(=O)N1Cc1cn(Cc2ccc(F)cc2)nn1,nt,2,nt,nt,nt,0,nt,nt
O=C(Nc1ccc2c(c1)OCCO2)C(c1ccnc2ccccc12)n1c(=O)c(-c2ccco2)nc2ccccc21 (stereo not drawn),nt,22,nt,50*,nt,6,26*,7
O=C(/C=C/c1cccc(Cl)c1)c1nc2ccccc2[nH]1,nt,18,2,61*,11,3,98*,99*
COC(=O)C1=C(C)N(Cc2ccccc2C(F)(F)F)C(=NCc2cc(OC)c(OC)c(OC)c2)NC1c1cccc(F)c1 (stereo not drawn),nt,4,nt,nt,nt,-3,nt,nt
COc1cc(CNC(C)(C)CO)cc(Br)c1OCc1ccc(Cl)cc1Cl,-22,2,-1,34*,29,0,20,4
CCc1ccc(Nc2nnc(SC(C)C(=O)NC3CC3)s2)cc1 (stereo not drawn),3,7,1,78*,-3,3,5,0
Cc1cc2c(c(=O)n1Cc1ccco1)C(c1cccnc1)C(C#N)=C(N)O2 (stereo not drawn),8,2,0,42*,5,1,9,24*
CCCCn1c(SCC(=O)NCc2ccco2)nnc1-c1ccoc1C,4,4,2,24*,40,4,55*,28*
CC(C)c1nnc(NC(=O)COc2ccc3c(c2)OCO3)s1,-15,1,-2,-3,3,2,nt,nt
COc1cc(CNCCN2CCOCC2)ccc1OCc1ccc(Cl)cc1Cl,1,-3,-3,24*,9,0,12,13*
Cc1ccc2c(c1C)-c1c(ccc(C)c1C)C(=O)C2=O,nt,3,nt,52*,3,-1,43*,69*
S=C(Nc1cccc(Br)c1)OC1CCC12CCC(c1ccccc1)CC2 (stereo not drawn),nt,2,nt,nt,nt,-4,nt,nt
